About 220 (0.56%) of roughly 39,000 compounds showed activity. The sample holds actives, similar compounds and a random draw of the others, so the mix is not that of the screen.
Test system: Escherichia coli K-12 BW25113
Assay: relative growth (OD600 normalised to plate interquartile mean) (fraction); higher = less growth inhibition, active = 0.2 or less
Details: 50 µM; LB; incubation time: overnight (16-24 h)
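Also: Wild-type cells incubated without shaking, value is the mean of two biological replicates.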

Row | SMILES | relative growth
1 | NC1CCN(Cc2ccccc2)CC1 | 1.09 (inactive)
2 | CN(C)CCCNC(=O)C[C@@H]1CC[C@@H]2[C@H](COc3ccc(NS(C)(=O)=O)cc3C(=O)N2C)O1 | 1 (inactive)
3 | C[C@H](CO)N1C[C@H](C)[C@H](CN(C)S(=O)(=O)c2cn(C)cn2)OCCCC[C@H](C)Oc2ccc(NS(=O)(=O)c3cccs3)cc2C1=O | 1.01 (inactive)
4 | COc1ccc(CN(C)C[C@@H]2Oc3c(NC(=O)c4cc(C)nn4C)cccc3C(=O)N([C@@H](C)CO)C[C@H]2C)cc1 | 0.957 (inactive)
5 | Cc1cc(=S)oc2ccccc12 | 0.943 (inactive)
6 | Cc1nc(CN)c(C)o1 | 0.995 (inactive)
7 | CC(O)C1C(=O)N2C(C(=O)[O-])=C(SC3Cn4cnc[n+]4C3)C(C)C12 (stereo not given) | 0.307 (inactive)
8 | C[C@@H]1CN([C@@H](C)CO)C(=O)CCCn2nncc2CO[C@@H]1CN(C)S(=O)(=O)c1ccc(Oc2ccccc2)cc1 | 1.02 (inactive)
9 | COc1ccc(CN(C)C[C@H]2Oc3ccc(NC(=O)Nc4ccc(C(F)(F)F)cc4)cc3CC(=O)N([C@@H](C)CO)C[C@H]2C)cc1 | 0.99 (inactive)
10 | COc1ccc(S(=O)(=O)Nc2ccc3c(c2)C(=O)N([C@@H](C)CO)C[C@H](C)[C@H](CN(C)S(=O)(=O)c2ccc(C)cc2)O3)cc1 | 1.01 (inactive)
11 | CN1CCN(c2c(F)cc3c(=O)c(C(=O)O)cn4c3c2SCC4)CC1 | 0.0436 (active)
12 | COc1ccc(S(=O)(=O)Nc2ccc3c(c2)C(=O)N([C@@H](C)CO)C[C@@H](C)[C@@H](CN(C)S(=O)(=O)c2cn(C)cn2)O3)cc1 | 0.994 (inactive)
13 | C[N+](C)(CCOc1ccccc1)Cc1ccccc1.O=C([O-])c1cc2ccccc2cc1O | 0.93 (inactive)
14 | CS(=O)(=O)Nc1cccc(C2=NN(c3nc(-c4ccccc4)c4cc(Cl)ccc4n3)[C@H](c3ccco3)C2)c1 | 1 (inactive)
15 | Cc1ccc(S(=O)(=O)N(C)C[C@H]2Oc3c(NC(=O)NC(C)C)cccc3C(=O)N([C@@H](C)CO)C[C@H]2C)cc1 | 0.992 (inactive)
16 | Cc1ccc(S(=O)(=O)N(C)C[C@@H]2Oc3c(NC(=O)c4ccncc4)cccc3C(=O)N([C@@H](C)CO)C[C@H]2C)cc1 | 0.999 (inactive)
17 | COC(=O)C1=C[C@@H](O)[C@@H](O)[C@H](O[C@@H]2O[C@H](COC(=O)/C=C/c3ccccc3)[C@@H](O)[C@H](O)[C@H]2O)C1 | 0.984 (inactive)
18 | C[C@@H]1CN([C@@H](C)CO)C(=O)c2cc(Br)cnc2O[C@H]1CN(C)C(=O)c1ccc2c(c1)OCO2 | 0.994 (inactive)
19 | NCC1OC(OC2C(CO)OC(OC3C(O)C(N)CC(N)C3OC3OC(CN)C(O)C(O)C3N)C2O)C(N)C(O)C1O.O=S(=O)(O)O.O=S(=O)(O)O.O=S(=O)(O)O (stereo not given) | 1.2 (inactive)
20 | NCCn1cccn1 | 1.01 (inactive)
21 | O=C1OC(CN2CCOCC2)CN1N=Cc1ccc([N+](=O)[O-])o1 (stereo not given) | 0.575 (inactive)
22 | CO[C@H]1/C=C\O[C@@]2(C)Oc3c(C)c(O)c4c(O)c(c(/C=N/N=C/N5CCCCC5)c(O)c4c3C2=O)NC(=O)/C(C)=C\C=C/[C@H](C)[C@H](O)[C@@H](C)[C@@H](O)[C@@H](C)[C@H](OC(C)=O)[C@@H]1C | 0.65 (inactive)
23 | Cc1noc(C)c1S(=O)(=O)Nc1ccc2c(c1)CC(=O)N([C@H](C)CO)C[C@H](C)[C@H](CN(C)S(=O)(=O)c1c(C)noc1C)O2 | 1.01 (inactive)
24 | Cc1ccc(S(=O)(=O)N[C@@H]2C=C[C@H](CC(=O)NCCN3CCCCC3)O[C@@H]2CO)cc1 | 1.01 (inactive)

Row | SMILES | relative growth
25 | Cc1noc(C)c1S(=O)(=O)Nc1ccc2c(c1)CC(=O)N([C@H](C)CO)C[C@@H](C)[C@H](CN(C)Cc1ccncc1)O2 | 0.995 (inactive)
26 | CN(C)c1ccc(O)c2c1C[C@H]1C[C@H]3[C@H](N(C)C)C(=O)[C@@H](C(N)=O)C(=O)[C@@]3(O)C(=O)[C@H]1C2=O | 0.0587 (active)
27 | Nc1ccccc1C(=O)NCCN1CCNC1=O | 1.01 (inactive)
28 | CO[C@@H]1CN(C)C(=O)c2ccc(NC(=O)C3CCOCC3)cc2OC[C@@H](C)N(CC2CCOCC2)C[C@H]1C | 1.02 (inactive)
29 | C[C@@H]1CN([C@H](C)CO)C(=O)c2ccccc2-c2ccccc2CO[C@@H]1CN(C)S(=O)(=O)c1cn(C)cn1 | 0.997 (inactive)
30 | C[C@@H]1CCCCO[C@H](CN(C)C)[C@H](C)CN([C@@H](C)CO)C(=O)c2cc(NS(=O)(=O)c3cn(C)cn3)ccc2O1 | 0.994 (inactive)
31 | CO[C@@H]1CN(C)C(=O)c2ccc(NS(C)(=O)=O)cc2OC[C@H](C)N(S(C)(=O)=O)C[C@H]1C | 0.991 (inactive)
32 | CC[C@@H]1OC(=O)[C@H](C)[C@@H](O[C@H]2C[C@@](C)(OC)[C@@H](O)[C@H](C)O2)[C@H](C)[C@@H](O[C@@H]2O[C@H](C)C[C@H](N(C)C)[C@H]2O)[C@](C)(O)C[C@@H](C)/C(=N\OCOCCOC)[C@H](C)[C@@H](O)[C@]1(C)O | 0.165 (active)
33 | COc1ccc2cc1Oc1ccc(cc1)C[C@H]1c3c(cc4c(c3Oc3cc5c(cc3OC)CCN(C)[C@@H]5C2)OCO4)CCN1C | 0.993 (inactive)
34 | CCn1cc(C(=O)N2CCN(C)CC2)c(=O)c2cc(S(=O)(=O)N(C)C)ccc21 | 0.974 (inactive)
35 | C[C@H]1CN([C@@H](C)CO)C(=O)c2cccc(NC(=O)C3CC3)c2O[C@@H]1CN(C)S(=O)(=O)c1ccc(Cl)cc1 | 1 (inactive)
36 | NS(=O)(=O)c1ccc(O)c([N+](=O)[O-])c1 | 0.992 (inactive)
37 | C[C@H]1CN([C@@H](C)CO)C(=O)c2cc(-c3ccncc3)cnc2O[C@H]1CN(C)S(=O)(=O)c1ccccc1 | 1.01 (inactive)
38 | CN(C)CC(=O)N[C@@H]1C=C[C@H](CC(=O)O)O[C@H]1CO | 0.997 (inactive)
39 | CC(=O)On1cc(F)c(=O)[nH]c1=O | 0.0691 (active)
40 | COc1ccc(S(=O)(=O)Nc2ccc3c(c2)C(=O)N([C@@H](C)CO)C[C@@H](C)[C@H](CN(C)S(=O)(=O)c2cn(C)cn2)OCCCC[C@H](C)O3)cc1 | 0.989 (inactive)
41 | Cc1noc(C)c1NC(=O)Nc1ccc2c(c1)C(=O)N([C@@H](C)CO)C[C@@H](C)[C@H](CN(C)S(=O)(=O)c1ccc(F)cc1)OCCCC[C@H](C)O2 | 1.03 (inactive)
42 | CC1=C(C(=O)O)N2C(=O)C(NC(=O)C(N)c3ccccc3)C2SC1 (stereo not given) | 1.03 (inactive)
43 | C=CC1=C(C(=O)O)N2C(=O)C(NC(=O)C(=NO)c3csc(N)n3)C2SC1 (stereo not given) | 0.05 (active)
44 | CCc1nnc(N)[nH]1 | 0.947 (inactive)
45 | C[C@H](CO)N1C[C@H](C)[C@@H](CN(C)S(C)(=O)=O)Oc2c(NC(=O)Nc3ccc4c(c3)OCO4)cccc2C1=O | 0.991 (inactive)
46 | COc1ccc(S(=O)(=O)Nc2cccc3c2O[C@@H](CN(C)C(=O)NC(C)C)[C@H](C)CN([C@H](C)CO)C3=O)cc1 | 0.978 (inactive)
47 | C[C@H](CO)N1C[C@H](C)[C@H](CN(C)C(=O)c2cccc(F)c2)Oc2cc(-c3cccnc3)ccc2S1(=O)=O | 1.03 (inactive)
48 | COc1ccc(S(=O)(=O)N(C)C[C@H]2Oc3cc(C#CC4CCCC4)ccc3S(=O)(=O)N([C@@H](C)CO)C[C@H]2C)cc1 | 1.04 (inactive)

Row | SMILES | relative growth
49 | O=C(N/N=C/c1ccc(CO)o1)c1ccccn1 | 1 (inactive)
50 | CC(N)O.Cc1cc(CC(C)CC(C)(C)C)n(O)c(=O)c1 (stereo not given) | 0.0449 (active)
51 | O=C(NCC(F)(F)F)[C@@H]1[C@@H](CO)[C@@H]2Cn3c(cccc3=O)[C@@H]2N1C(=O)C1CCC1 | 1 (inactive)
52 | COC1=C(OC)C(=O)C(CCCCCCCCCC[P+](c2ccccc2)(c2ccccc2)c2ccccc2)=C(C)C1=O | 0.0727 (active)
53 | COc1cccnc1N | 0.99 (inactive)
54 | C=C(CC[C@@H](C)[C@H]1CC[C@@]2(C)C3=C(C[C@H](O)[C@]12C)[C@@]1(C)CC[C@@H](OC(=O)CC(=O)O)C(C)(C)[C@@H]1CC3)[C@@H](C)C(=O)O | 0.89 (inactive)
55 | Cc1noc(C)c1S(=O)(=O)Nc1ccc2c(c1)C(=O)N([C@H](C)CO)C[C@@H](C)[C@@H](CN(C)S(=O)(=O)c1cccs1)O2 | 0.998 (inactive)
56 | NCc1ccccc1-n1cccn1 | 1 (inactive)
57 | CO/N=C(\C(=O)N[C@@H]1C(=O)N2C(C(=O)O)=C(CSC(=O)c3ccco3)CS[C@H]12)c1csc(N)n1 | 0.0342 (active)
58 | C[C@H]1CN([C@@H](C)CO)C(=O)Cc2cc(NC(=O)Nc3ccc4c(c3)OCO4)ccc2O[C@H]1CN(C)S(=O)(=O)c1cn(C)cn1 | 0.835 (inactive)
59 | CCN1CCN(C(=O)NC(C(=O)NC2C(=O)N3C2SC(C)(C)C3C(=O)[O-])c2ccccc2)C(=O)C1=O.[Na+] (stereo not given) | 0.0465 (active)
60 | Cn1cc(-c2[nH]c3cc(NC(=O)[C@H](N)C4CCCCC4)cc4c3c2C=NNC4=O)cn1 | 0.161 (active)
61 | C[C@@H]1CN([C@@H](C)CO)C(=O)Cc2cc(NC(=O)Cc3ccccc3)ccc2O[C@@H]1CN(C)Cc1ccc(Oc2ccccc2)cc1 | 0.987 (inactive)
62 | COc1ccc(CN(C)C[C@H]2OCCCC[C@H](C)Oc3ccc(NC(=O)Nc4ccc(OC)cc4)cc3C(=O)N([C@@H](C)CO)C[C@H]2C)cc1 | 0.901 (inactive)
63 | CC[C@H](C)C[C@H](C)CCCCCCCCC(=O)N[C@H]1C[C@@H](O)[C@@H](NCCN)NC(=O)[C@@H]2[C@@H](O)CCN2C(=O)[C@H]([C@H](O)CCN)NC(=O)[C@H]([C@H](O)[C@@H](O)c2ccc(O)cc2)NC(=O)[C@@H]2C[C@@H](O)CN2C(=O)[C@H]([C@@H](C)O)NC1=O | 0.173 (active)
64 | C[C@H](CO)N1C[C@H](C)[C@@H](CN(C)C(=O)Nc2ccc(C(F)(F)F)cc2)Oc2ccc(NS(=O)(=O)c3ccc(Cl)cc3)cc2CC1=O | 0.982 (inactive)
65 | C[C@@H]1CN([C@@H](C)CO)C(=O)CCCn2nncc2CO[C@@H]1CN(C)C(=O)c1ccc(N2CCN(C)CC2)cc1 | 0.987 (inactive)
66 | COCC#Cc1ccc2c(c1)O[C@H](CN(C)C(=O)C1CCOCC1)[C@H](C)CN([C@@H](C)CO)S2(=O)=O | 1.01 (inactive)
67 | CC(O)C1C(=O)N2C(C(=O)O)=C(SC3CNC(C(=O)N(C)C)C3)C(C)C12 (stereo not given) | 0.0517 (active)
68 | NCC[C@H]1CC[C@H](NC(=O)NC2CCCCC2)[C@H](CO)O1 | 0.986 (inactive)
69 | COC1(NC(=O)Cc2cccs2)C(=O)N2C(C(=O)[O-])=C(COC(N)=O)CSC21.[Na+] (stereo not given) | 0.0688 (active)
70 | COCCNC(=O)C[C@@H]1C[C@@H]2c3cc(NS(C)(=O)=O)ccc3O[C@@H]2[C@H](CO)O1 | 1 (inactive)
